In all, about 310,000 compounds went through this assay and about 1,200 (0.39%) were called active. No rule for the calls is given here. These entries were drawn from the full list. Measured potencies and affinities stand elsewhere.
Target: Large T antigen (Simian virus 40) (UniProt P03070)
Assay: TAg ATPase/helicase activity blockers – biochemical (AID 1903)
Conditions: SV40 large T antigen ATPase/helicase inhibition assay; at 20 µM; active compounds read high

Large T antigen (Simian virus 40), sequence (P03070 whole entry, looked up): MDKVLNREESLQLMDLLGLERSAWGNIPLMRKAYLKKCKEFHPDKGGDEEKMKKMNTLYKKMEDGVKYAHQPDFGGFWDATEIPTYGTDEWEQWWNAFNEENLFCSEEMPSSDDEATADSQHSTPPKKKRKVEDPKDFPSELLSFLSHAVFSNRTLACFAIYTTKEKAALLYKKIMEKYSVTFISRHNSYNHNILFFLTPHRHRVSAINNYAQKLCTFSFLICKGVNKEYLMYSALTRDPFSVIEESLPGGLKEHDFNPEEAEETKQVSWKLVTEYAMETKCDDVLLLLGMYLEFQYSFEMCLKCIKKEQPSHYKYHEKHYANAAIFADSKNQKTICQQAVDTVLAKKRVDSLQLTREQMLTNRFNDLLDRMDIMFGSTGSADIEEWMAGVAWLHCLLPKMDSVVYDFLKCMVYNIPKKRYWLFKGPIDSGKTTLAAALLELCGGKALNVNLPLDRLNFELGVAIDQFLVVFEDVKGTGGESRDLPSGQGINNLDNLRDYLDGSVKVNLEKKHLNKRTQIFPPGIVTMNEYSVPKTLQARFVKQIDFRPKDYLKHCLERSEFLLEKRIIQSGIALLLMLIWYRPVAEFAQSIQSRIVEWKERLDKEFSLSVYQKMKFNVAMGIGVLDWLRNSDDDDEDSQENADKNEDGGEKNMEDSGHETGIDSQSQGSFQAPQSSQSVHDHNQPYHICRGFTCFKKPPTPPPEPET

inhibition, inactive:
Cc1ccc(C)c(NC(=O)CN(C)C(=O)c2cc3c(s2)CCCCC3)c1 17%
C=CCNC(=O)COCc1cc(-c2ccc3c(c2)OCO3)on1 7.76%
CN(C)C(=O)CSc1nnc(-c2ccc(S(=O)(=O)N3CCCC3)cc2)n1C -1.24%
C/C(=N/OC(=O)CC(C)C)c1cc(-c2ccc(Cl)cc2)no1 4.31%
O=C(CCN1CCOCC1)N/N=C/c1cc([N+](=O)[O-])ccc1OC(F)F 5.27%
Cc1ccccc1-c1nnn(CC(=O)N2CCN(C(=O)c3ccco3)CC2)n1 14.3%
CCCOc1ccc(C(=O)Nn2c(C)nc3ccccc3c2=O)cc1 1.86%
Nc1ncc(Br)cc1N=Cc1ccccc1 9.46%
Nc1ncnc(N)c1N=Nc1ccccc1 8.05%
C=CCN(C(=O)c1ccccc1)c1ccc(OC)cc1 -2.78%
O=C(c1ccco1)N1CCN(C(=O)c2cc(-c3ccc(F)cc3)no2)CC1 8.37%
CC(C)CNC(=O)c1cc(-c2ccc3c(c2)OCO3)on1 4.96%
COc1ccc2c(c1)S(=O)(=O)c1ccccc1N2 1.87%
Cc1nc(SCC(=O)N2c3ccccc3Sc3ccccc32)n[nH]1 12.6%
O=C(CSc1nnc(-c2ccccc2)n1-c1ccccc1)N1c2ccccc2Sc2ccccc21 4.91%
O=C(O)CCc1ccc(S(=O)(=O)Nc2ccccc2C(=O)NCCc2ccccc2)cc1 6.21%
CCOC(=O)C(CN1CCCC1)c1ccccc1 (configuration not stated) 6.65%
COc1cccc(/C=N/NC(=O)C(=O)N2CCCCCC2)c1O 28.6%
CCCc1cc(=O)[nH]c(N/N=C/C=C\c2ccccc2)n1 6.47%
O=C(N/N=C\c1c[nH]c2ccccc12)c1ccc(O)cc1 18%
Cc1cc(N/N=C/c2c[nH]c3ccccc23)c2ccccc2n1 5.53%
Cc1cc(C)nc(N/N=C/c2c[nH]c3ccccc23)n1 33.8%
O=C(N/N=C/c1c[nH]c2ccccc12)c1cccc(O)c1 16%
Cc1cc(C)c(COCc2cc(/C=N/O)c(C)cc2C)cc1/C=N/O -0.28%
C=CCN1C(=O)C(Cc2ccccc2)SC1=Nc1ccc(C(=O)O)cc1 (configuration not stated) 25.5%
C/C(=N\NC(=O)c1ccc(N)cc1)C1CC1 9.62%
CCN1CCN(C(=O)Cn2ncc3c([nH]c4ccc(C)cc43)c2=O)CC1 9.03%
Cc1cccc(NC(=S)NCc2ccc3c(c2)cc(C)n3C)c1C 5.14%
Cc1ccnc(SCc2cc(=O)c(OC(=O)c3ccc(S(=O)(=O)N(C)C)cc3)co2)n1 15.9%
Cc1cc(C)nc(SCc2cc(=O)c(OC(=O)c3ccc(Cl)c([N+](=O)[O-])c3)co2)n1 9.56%
Cc1cc(C)nc(SCc2cc(=O)c(OC(=O)c3ccc(S(=O)(=O)N(C)C)cc3)co2)n1 22.4%
Cc1ccnc(SCc2cc(=O)c(OC(=O)c3ccc(S(=O)(=O)N4CCCC4)cc3)co2)n1 48.9%
Cc1ccc(NC(=O)CN(C)C(=O)C2COc3ccccc3O2)cc1 (configuration not stated) 6.98%
Cc1ccc(S(=O)(=O)NC2=NCN(CC(=O)O)CN2)cc1 7.75%
CC(=O)n1cc([C@H]2C=C(C(=O)N3CCN(Cc4ccc5c(c4)OCO5)CC3)O[C@@H](OCCCCO)C2)c2ccccc21 21.8%
CCOc1ccc(CNS(=O)(=O)c2ccc3c(c2)CC(=O)N3C)cc1 11.9%
CCOc1ccc(Oc2nc(Nc3ccc(C)cc3)nc(N(C)C)n2)nn1 -0.33%
COc1ccc(-n2ncc3c(=O)n(CC(=O)Nc4ccc(S(=O)(=O)N5CCOCC5)cc4)cnc32)cc1 5.14%
COC(=O)C(N)Cc1ccc(O)c(O)c1 (configuration not stated) 20.9%
COC(=O)[C@@H](N)Cc1ccc(O)c(O)c1 10%
COC(=O)c1ccc(NC(=O)COc2cccc3c2OC(C)(C)C3)cc1 -1.91%
CC(=O)Nc1sc(N/N=C\c2cccc(Cl)c2)nc1-c1cccs1 18.8%
CC(=O)Nc1sc(N/N=C\c2ccccc2)nc1-c1cccs1 21%
CC(=O)Nc1sc(N/N=C\c2ccccc2F)nc1-c1cccs1 9.59%
COc1cc(/C=N\Nc2nc(-c3ccc(C)cc3)c(NC(C)=O)s2)ccc1O 35.9%
CCOc1cc(/C=N\Nc2nc(-c3ccc(C)cc3)c(NC(C)=O)s2)ccc1O 26.6%
CC(=O)Nc1sc(N/N=C\c2ccccc2Cl)nc1-c1cccs1 34.5%
OCCN(CCO)c1ccc(C(c2ccc(Cl)cc2)c2ccc(N(CCO)CCO)cc2Cl)c(Cl)c1 2.12%
COC(=O)c1c(-c2ccccc2)noc1-c1ccccc1 8.1%
O=C(c1cccc(S(=O)(=O)N2CCOCC2)c1)N1CCCCCC1 0.39%
Cc1ccc(NC(=O)CN2CCc3cc4c(cc3C2C)OCCCO4)cc1 (configuration not stated) 8.62%
CN1C(C(=O)Nc2ccc(OC(F)(F)F)cc2)=CC(c2ccco2)=NS1(=O)=O 8.59%
COC(=O)c1sc2cc([N+](=O)[O-])cc(SCC(C)C)c2c1N 10.4%
COc1cc(Cl)cc(C#N)c1OCC(=O)O -0.11%
Cc1[nH]c2ccccc2c1N=Nc1c(C)n(C)n(-c2ccccc2)c1=O 6.57%
Cc1c(NCc2ccccc2O)c(=O)n(-c2ccccc2)n1C 29%
CCC(C)C1=CC(=Nc2c(C)n(C)n(-c3ccccc3)c2=O)C=C(C(C)CC)C1=O (configuration not stated) 4.02%
Cc1c(N=NC2=C(O)CCCC2=O)c(=O)n(-c2ccccc2)n1C -2.74%
Cc1c(N=Nc2ccc(O)cc2)c(=O)n(-c2ccccc2)n1C 28%
Cc1c(N=NC2=C(O)CC(C)(C)CC2=O)c(=O)n(-c2ccccc2)n1C 4.32%
CC(=O)/C(N=Nc1c(C)n(C)n(-c2ccccc2)c1=O)=C(\C)O 1.99%
CC1=CC(=Nc2c(C)n(C)n(-c3ccccc3)c2=O)C=C(C)C1=O 2.58%

— PubChem BioAssay AID1903 (Southern Research Specialized Biocontainment Screening …, 2009)
